# Data: PubChem BioAssay
# Assays:
# [1] = test system: Human papillomavirus type 1a protein E7 (residues 44-93); test: small molecules binding HPV E7 44-93 – biochemical, small-molecule microarray, residues 44-93, 635 nm fluorescence, primary screen (AID 1108); settings: fluorescence 635 nm, higher = more signal;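 note: E7 fragment applied at 1 µg/mL in TBST for 1 h at 4 C; score combines spot fluorescence with its signal to noise ratio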
# [2] = hepatitis C replication reporter changes, two-sided – Huh7 cells, luciferase reporter, HCV replication inhibitor project, primary screen (AID 1109); settings: Huh7 HCV replicon luciferase reporter, 48 h; higher = more signal;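 note: huh7 hepatoma cells harbouring a luciferase neomycin HCV replicon reporter; luciferase luminescence as measure of HCV replicon replication; test concentration not given here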
# [3] = biological target: Left-right determination factor 2 (Homo sapiens) (UniProt O00292); test: small molecules binding LEFTY2 protein – biochemical, small-molecule microarray, 635 nm fluorescence scan, primary screen (AID 1110); settings: higher = more signal
# [4] = biological target: Calmodulin-1 (Homo sapiens) (UniProt P0DP23); test: small molecules binding calmodulin-1 with EGTA – biochemical, small-molecule microarray, Cy5-labelled CALM1, profiling panel (AID 1111); settings: Cy5-CALM1 binding fluorescence, higher = more signal;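 note: labelled calmodulin applied in Tris saline Tween buffer holding calcium plus EGTA and DTT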
# [5] = biological target: Calmodulin-1 (Homo sapiens) (UniProt P0DP23); test: small molecules binding Ca-loaded calmodulin-1 – biochemical, small-molecule microarray, Cy5-labelled CALM1, plus calcium, artefact control for SMM control-protein annotation, profiling panel (AID 1112); settings: Cy5-CALM1 binding fluorescence, higher = more signal;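 note: score merges spot fluorescence with signal to noise from triplicate slides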
# [6] = probe aWnt5a binding to arrayed compounds – biochemical, biotinylated probe, 635/667 nm fluorescence, primary screen (AID 1113); settings: small-molecule microarray, higher = more signal;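 note: score merges 667 nm fluorescence intensity with signal-to-noise per printed feature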
# [7] = probe aShh binding to arrayed compounds – biochemical, biotinylated probe, 635/667 nm fluorescence, primary screen (AID 1114); settings: small-molecule microarray, higher = more signal;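 note: probe is biotin-labelled aShh protein from a stem cell growth factor screen; measures binding of labelled protein to compounds printed on the slide; score merges feature fluorescence at 667 nm with signal-to-noise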
# [8] = probe aNog binding to arrayed compounds – biochemical, biotinylated probe, 635/667 nm fluorescence, primary screen (AID 1115); settings: small-molecule microarray, higher = more signal;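 note: probe is biotinylated aNog protein used at 0.15 µg/mL for 1 h at 4 C; z-score combines 667 nm fluorescence of each spot with its signal to noise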
# [9] = biological target: Torsin-1A-interacting protein 1 (Homo sapiens) (UniProt Q5JTV8); test: compound microarray binding of lysate hLAP1 – cell lysate, small-molecule microarray, COS7 lysate, 635/667 nm fluorescence, primary screen (AID 1116); settings: 635 nm fluorescence, higher = more signal
# [10] = biological target: Alpha-bungarotoxin (Bungarus multicinctus) (UniProt P60615); test: compounds binding labelled alpha-BTX control protein – biochemical, small-molecule microarray, Alexa647 label, 635/667 nm fluorescence, artefact control for SMM control protein annotation, profiling panel (AID 1117); settings: alpha-BTX-A647 binding fluorescence, higher = more signal
# Chain of Alpha-bungarotoxin (Bungarus multicinctus) (P60615 whole entry, looked up): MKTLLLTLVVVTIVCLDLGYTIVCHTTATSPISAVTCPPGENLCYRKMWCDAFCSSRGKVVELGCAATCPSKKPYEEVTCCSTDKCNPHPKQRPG
# Chain of Left-right determination factor 2 (Homo sapiens) (O00292 whole entry, looked up): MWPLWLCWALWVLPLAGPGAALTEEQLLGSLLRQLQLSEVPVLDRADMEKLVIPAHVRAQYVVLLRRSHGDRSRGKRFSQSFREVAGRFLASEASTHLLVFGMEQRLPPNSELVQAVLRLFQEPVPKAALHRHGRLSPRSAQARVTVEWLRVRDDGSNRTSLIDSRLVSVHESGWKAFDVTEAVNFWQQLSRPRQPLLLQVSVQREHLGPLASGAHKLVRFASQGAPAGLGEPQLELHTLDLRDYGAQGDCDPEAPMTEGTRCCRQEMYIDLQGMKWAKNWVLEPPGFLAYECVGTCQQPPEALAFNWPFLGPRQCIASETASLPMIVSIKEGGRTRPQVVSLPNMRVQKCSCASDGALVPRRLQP
# Chain of Torsin-1A-interacting protein 1 (Homo sapiens) (Q5JTV8 whole entry, looked up): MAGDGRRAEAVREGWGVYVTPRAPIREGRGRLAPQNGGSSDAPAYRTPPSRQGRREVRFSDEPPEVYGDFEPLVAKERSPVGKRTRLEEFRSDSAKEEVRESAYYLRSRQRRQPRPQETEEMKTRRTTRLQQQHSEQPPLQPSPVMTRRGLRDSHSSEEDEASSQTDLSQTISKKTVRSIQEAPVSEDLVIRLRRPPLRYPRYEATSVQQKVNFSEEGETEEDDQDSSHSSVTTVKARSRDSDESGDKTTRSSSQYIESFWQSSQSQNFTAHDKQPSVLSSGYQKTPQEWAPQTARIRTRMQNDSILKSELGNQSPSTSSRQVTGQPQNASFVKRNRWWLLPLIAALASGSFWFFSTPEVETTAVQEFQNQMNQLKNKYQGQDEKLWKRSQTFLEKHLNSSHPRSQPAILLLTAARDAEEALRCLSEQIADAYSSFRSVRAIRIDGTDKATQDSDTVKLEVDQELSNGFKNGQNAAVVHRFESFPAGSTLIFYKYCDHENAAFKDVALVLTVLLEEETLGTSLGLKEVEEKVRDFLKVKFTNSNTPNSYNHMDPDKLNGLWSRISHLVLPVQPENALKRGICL
SMILES,composite z-score [1],z-score [2],composite z-score [3],composite z-score [4],composite z-score [5],composite z-score [6],composite z-score [7],composite z-score [8],composite z-score [9],composite z-score [10]
COC(=O)C(CC#Cc1ccc2c(c1)[C@]1(C(=O)N2)[C@H](C(=O)N2CCc3cc(OC)c(OC)cc3C2)[C@H]2C(=O)O[C@H](c3ccccc3)[C@H](c3ccccc3)N2[C@@H]1c1ccccc1OCCO)C(=O)OC,-0.099,-2.09,0.815,1.02,-0.509,-0.0161,-0.0289,0.682,1.59,2.65
COC(=O)[C@@]1(Cc2ccccc2)[C@H]2c3cc(C(=O)N4CCCC4)n(Cc4ccc(OC)c(OC)c4)c3C[C@H]2CN1C(=O)c1ccccc1,1.44,-2.27,-0.737,1.39,0.852,0.421,0.853,1.85,1.38,0.315
CN(C)CCCC[C@@H]1NC(=O)[C@H]2C[C@@H](C(=O)O)[C@@H](c3ccc(O)cc3)N2C1=O,1.55,-0.0575,1.62,2.44,1.23,0.866,1.5,3,4.54,3.2
COc1ccc(C(O)C2C=CC3C(=O)N(c4ccccc4)C(=O)C3N2Nc2ccc([N+](=O)[O-])cc2)c2ccccc12 (stereo not given),1.45,-0.749,-0.0163,1.86,0.554,0.062,0.204,1.61,1.6,2.54
CN(C)CCCNC(=O)[C@@H]1c2ccccc2C(=O)N(Cc2ccccc2C(F)(F)F)[C@H]1c1ccc(CO)cc1,-0.242,-1.68,-1.42,-0.206,-0.263,-0.1,-0.138,-0.163,0.689,0.542
CC1CC/C=C\[C@H]2OC34C=CCN(Cc5ccccc5)C(=O)[C@H]3N(CCCCCCO)C(=O)[C@@H]4C2C(=O)O1 (stereo not given in full),-0.504,-0.117,-1.26,0.284,0.636,-0.12,-0.0146,-0.0007,2.32,-1.2
O=C1O[C@@H](c2ccccc2)[C@@H](c2ccccc2)N2[C@@H](c3ccccc3OCCO)[C@]3(C(=O)Nc4ccc(C#CCCO)cc43)[C@@H](C(=O)NC[C@H](O)c3ccccc3)[C@H]12,1.49,-0.871,-0.274,2.34,0.953,0.489,-0.212,2.45,2.7,2.55
COc1ccc(C#Cc2ccc3c(c2)[C@]2(C(=O)N3)[C@H](C(=O)O)[C@H]3C(=O)O[C@H](c4ccccc4)[C@H](c4ccccc4)N3[C@@H]2c2ccccc2OCCO)cc1,0.263,-2.19,0.694,1.04,0.604,-0.235,0.0777,0.279,0.835,2.21
CC(C)(C)OC(=O)CC[C@@]1(C(=O)NCCN2CCOCC2)N=C(c2ccc(OCCCO)cc2)O[C@@H]1c1ccccc1CN=[N+]=[N-],1.02,-0.0116,-0.345,1.98,-0.0256,0.0219,-0.324,-0.481,0.462,0.519
COC(=O)[C@@]1(Cc2ccc(OC)cc2)[C@H]2c3cc(C(=O)N4CCCC4)n(CCn4cc([N+](=O)[O-])nc4C)c3C[C@H]2CN1C(=O)c1ccccc1,0.0832,-0.432,0.277,2.72,1.21,1.19,2.51,3.12,1.98,0.299
COC(=O)[C@@]1(Cc2ccc(F)cc2)[C@H]2c3cc(C(=O)N(C)C)n(C)c3C[C@H]2CN1C(=O)c1ccccc1,0.0469,-0.275,-0.21,1.1,0.815,0.0095,0.705,1.01,0.509,0.0278
